Experimental data taken from PubChem BioAssay AID588855 (National Center for Advancing Translational Sciences (NCATS), 2011).
Screen size: about 410,000 compounds; about 5,000 (1.2%) were called active. Another 13% or so got no clear call; they are omitted. This is one part of a sample in which actives are shown more often than they occur. Values without a mark were called inactive. Calls come from the whole dose curve; as a rule, active = well fitted inhibition curve with a large enough effect; inconclusive = small, poorly fitted or top-dose-only effect; inactive = no such curve, though single readings can be large or run the other way.

Experiment: qHTS for Inhibitors of TGF-b; note: nearly all actives have a fitted effect of over 65% in size
Conditions: HepG2 CAGA-GFP TGF-b/SMAD3 reporter, GFP fluorescence, 18 h, TGF-beta stimulated, 500 pg/mL final; series mostly up to 46.1 µM; activity, negative = inhibition: at the top concentration
Excerpt: TGF-b is a main component in the TGF-b signaling pathway which plays diverse roles in cellular and development pathways. TGF-b is the mediated by the transcription factors Smads. Although the Smad-dependent pathway is the primary canonical TGF-b signaling node, TGF-b1 can also activate alternative signaling pathways, including those involving MAPK (ERK, JNK and p38). This interaction may mediate or enhance Smad-dependent responses, or can exert Smad-independent effects. The complexity of this signaling cascade allows the TGF-b superfamily to perform unique, overlapping or redundant functions. We believe that targeting the TGF-beta pathway at the Smad-transcription factor level may eliminate the consequences of disrupting the entire pathway and offer specificity without affecting other signaling pathways. Smad3 is the primary transducer of TGF-b's signals and Smad3 regulates many functions attributed to TGF-b signaling. We hypothesize that Smad3 inhibitors will selectively eliminate Smad3-specific TGF-beta signals without undesired off-target effects. We aim to identify Smad3-small molecule antagonists using a quantitative high throughput screening (qHTS) approach.
A high-throughput assay was developed to screen the NIH Molecular Libraries Small Molecule Repository (MLSMR). This is a cell based assay, where TGF-b is tagged with GFP. A counterscreen is run that looks at cytotoxicity (please see summary AID).
MH087449NIH Chemical Genomics Center [NCGC]
NIH Molecular Libraries Probe Centers Network [MLPCN]
Assay Submitter (PI): Sushil Rane, National Institute of […]
Suspensions of trypsinized HEPG2 CAGA-GFP cells were dispensed into white, tissue culture-treated, solid 1536-well plates at 5uL/well (1000 cells/well final concentration) in DMEM medium supplemented with 1% FBS. Plates were incubated at 37 degrees C for 2 hours, after which 23 nL of compounds or DMSO were delivered to each well using a pin tool. One uL of recombinant TGF-beta in DMEM (1% FBS) was then dispensed (500 pg/mL final concentration), and plates were incubated at 37 degrees C for 18 hours. The plates were measured on an Acumen eX3 Explorer plate reader for GFP fluorescence (ex488/em500-530). GFP values were calculated by determining the mean GFP fluorescence of individual cells, and compiling these values for each well to determine a total well GFP signal. The %Activity was determined from the corrected fluorescence values. A titration of the known TGF-B inhibitor SB431542 was included to monitor plate performance, while unstimulated HEPG2 (-TGF-B) control wells were used to normalize %Activity of identified inhibitors; unstimulated wells corresponded to 100%Activity (full inhibition), while stimulated cell controls (+DMSO) were used to normalize 0%Activity (no inhibition).
Concentration-response curves were fitted to the signals arising from the resulting fluorescence. The concentration-effect curves were then classified based on curve quality (r2), response magnitude and degree of measured activity, and compounds were subsequently categorized based on their curve class.
Potency is the fitted concentration of half-maximal effect.

SMILES	activity, negative = inhibition	Potency
CCc1cccc(NC(=O)Cn2nc(CC)n3c(cc4cc(C)ccc43)c2=O)c1	-2.34%	
CC(=NNC(=S)N1CCCCCC1)c1ccccn1		1.26 µM (active)
CC(C)c1ccc(OCC(=O)N(Cc2ccc(N(C)C)cc2)C2CCS(=O)(=O)C2)cc1 (stereo not given)	-13.8%	
COc1cc(/C=C2\Oc3ccc(C#Cc4ccc(O)cc4)cc3C2=O)cc(OC)c1		7.08 µM (active)
CCC(=O)N1c2ccccc2CC1C(=O)N1CCN(c2ccccc2)CC1 (stereo not given)	0.154%	
OCC1OC(n2cnc3c(N4CCCC4)ncnc32)C(O)C1O (stereo not given)		2.82 µM (active)
CCN(CC)C(=O)C1=C(C)N(Cc2ccc(F)cc2)C(=O)C(CC(=O)NCc2cccc3ccccc23)C1 (stereo not given)	-3.47%	
Cc1oc2c(c1C(=O)N1CCOCC1)C(=O)c1ccccc1C2=O		4.47 µM (active)
CCn1c2ccccc2c2cc(NC(=O)COc3ccc(C)cc3C)ccc21	-20.9%	
COC(=O)c1ccc2nc(-c3ccc(Cl)cc3)c(Cc3cccc(F)c3)n2c1	-13.1%	
CC1(C)C=Cc2c(ccc(C(=O)/C=C/c3ccccc3)c2O)O1	-2.51%	
CN(C)C(=O)c1nc2ccc(Cl)cn2c1CNCc1cccc(OC(F)(F)F)c1	-9.89%	
CCN(CC)S(=O)(=O)c1ccc(N2CCCC2)c(NC(=O)c2ccc([N+](=O)[O-])o2)c1		11.2 µM (active)
Cc1ccccc1S(=O)(=O)N1[C@@H](c2cccc(Cl)c2)C(C(=O)OC(C)(C)C)=CC[C@H]1c1ccc(Cl)cc1	-4.34%	
CCc1nccn1S(=O)(=O)c1cc(Br)ccc1Br	3.54%	
Nc1ncnc2nnsc12	9.53%	
CCOCCCNC(=O)c1c(NC(=O)c2nc(SC)ncc2Cl)sc2c1CCCC2	11.6%	
CCCOc1cccc(C(=O)Nc2cccc(NC(=O)c3ccc(C(C)(C)C)cc3)c2)c1	-8.91%	
O=C1CC(c2ccc(F)cc2F)c2cc3c(cc2N1)OCO3 (stereo not given)	-29.4%	
COc1ccc(Cl)cc1S(=O)(=O)N1CCC(c2ccncc2)CC1	-14.5%	
O=C1CC(c2ccccc2)CC2=C1C(c1ccco1)n1nc(C(F)(F)F)nc1N2 (stereo not given)	-19%	
O=C(CC(c1cccs1)N1Cc2ccccc2C1=O)Nc1ccc(F)cc1F (stereo not given)	-4.03%	
O=C(CSc1nc(=O)[nH]c2c1CCCC2)Nc1cc(C(F)(F)F)ccc1Cl	-0.244%	
CC(C)OCCCn1c(SCC(=O)c2ccccc2)nc2c(sc3ccccc32)c1=O	-15.3%	
Cn1c(NCc2cccnc2)nc2cc(-c3ccc(F)cc3)sc2c1=O	17.1%	

SMILES	activity, negative = inhibition	Potency
Cc1cccc(N2CCN(C3=C(c4ccccc4)C(=O)c4ccccc43)CC2)c1C	17%	
O=S(=O)(NCc1ccccn1)c1ccc(Br)s1	14.4%	
O=C(O)C1CCN(c2ccc([N+](=O)[O-])cc2[N+](=O)[O-])CC1	34.7%	
Nc1ccc(Nc2ccccc2)cc1		14.1 µM (active)
CC(=O)c1ccc[n+](C(C)CCC(C)[n+]2cccc(C(C)=O)c2)c1 (stereo not given)	8.48%	
Cc1ccc(C)c(N2CCN(c3ccc4cc(S(=O)(=O)N5CCC(C)CC5)ccc4n3)CC2)c1	15.4%	
Cc1nnsc1C(=O)N/N=C/c1cccc(C(F)(F)F)c1	6.29%	
Cc1cccc(CSc2nc3ccncc3n2Cc2ccc(C(=O)O)cc2)c1	12.2%	
O=C(NCc1cccs1)c1cc(-c2ccccn2)nc2ccc(Br)cc12	5.1%	
Cc1ccc(Cl)cc1NC(=O)CSc1nc2ccccc2nc1Cc1ccccc1	-4.85%	
ClC/C=C/C[n+]1ccccc1Cl	-3.54%	
COc1ccccc1Nc1c2c(nc3ccc(NC(=O)/C=C/c4cc(OC)c(OC)c(OC)c4)cc13)CCCC2		4.47 µM (active)
CCc1ccccc1N(C)C(=O)C1CCCN(c2ncnc3onc(-c4ccc(F)cc4)c23)C1 (stereo not given)	-7.58%	
CCCCSc1ncnc2c1sc1nc(N3CCOCC3)c3c(c12)CCCC3	4.55%	
CCOC(=O)c1ccc(NC(=O)CC2C(=O)N(c3ccccc3)C(=O)N2Cc2cccs2)cc1 (stereo not given)	-2.46%	
Cc1ccc(-c2nc(S(=O)(=O)c3ccc(C)cc3)c(N3CCCCCC3)o2)cc1	9.54%	
CCOc1ccccc1NC(=O)Cn1c(=O)n(Cc2ccco2)c(=O)c2sc3ccccc3c21	-0.989%	
COc1ccccc1-c1cc(C(F)(F)F)nc(S(=O)(=O)CCCC(=O)Nc2ccc(F)cc2F)n1		3.98 µM (active)
CC(=O)Nc1c(C)nn(-c2ccccc2)c1N1CCC(C(=O)Nc2cc(Cl)ccc2C)CC1	-5.23%	
COc1ccccc1Cc1c(-c2ccc(Cl)cc2)nc2ccc(Cl)cn12	-15.7%	
Cc1csc[n+]1CCC1CCCCC1	0.0338%	
CCCCc1nn2c(=O)cc(COC(=O)c3cccc(NC(=O)COc4ccccc4)c3)nc2s1	-4.67%	
COc1cc2nc(C#Cc3nc4cc(OC)c(OC)cc4[nH]3)[nH]c2cc1OC	-3.4%	
O=C(CSc1ncc(-c2ccccc2)[nH]1)Nc1ccc(F)cc1F	0%	
COC(=O)N/N=C/c1cn(CCCOc2ccc(C)cc2)c2ccccc12		14.1 µM (active)
